Laboratory results published in PubChem BioAssay AID489025 (Southern Research Specialized Biocontainment Screening …, 2010).
Among all 2,300 compounds or so, about 790 (34%) were called active. The rule behind the calls is not given here. This is one part of the list. Where a call stands in place of a potency, no number is given. Potency and affinity values are given separately.

assay: THP-1 cell cytotoxicity, dose response, cytotoxicity control for non-replicating M. tuberculosis project (AID 489025); conditions: THP-1 cell viability; series mostly up to 40 µM

| SMILES | outcome |
| --- | --- |
| O=C(c1nnc(-c2ccc(Cl)cc2)o1)C1CCCC1 | inactive |
| CC1(c2nnc(Cc3ccccc3)o2)CC(c2ccccc2[N+](=O)[O-])=NO1 (stereo unspecified) | inactive |
| O=C(CCNc1cccc(F)c1)c1cccc([N+](=O)[O-])c1 | inactive |
| COC(=O)c1cccc(NC(=O)COc2cccc([N+](=O)[O-])c2)c1 | inactive |
| CCCCCCCC(=O)N/N=C/c1ccc([N+](=O)[O-])o1 | inactive |
| CCc1nnc(N/N=C/c2ccc(-c3ccc([N+](=O)[O-])cc3)o2)n1N | inactive |
| CC1Cc2ccccc2N1C(=O)COC(=O)c1ccc(Cl)nc1 (stereo unspecified) | inactive |
| O=C(COC(=O)c1ccc(Br)o1)NCCCc1ccccc1 | inactive |
| COC(=O)CCSCc1cn2cc(Cl)ccc2n1 | inactive |
| CCC1CCc2sc(C(=O)NNC(=O)c3ccncc3)cc2C1 (stereo unspecified) | inactive |
| Cc1ccc(NCCC(=O)c2cccs2)cc1C | inactive |
| COc1ccc(N=N/C(=C\O)C(=O)c2cccs2)cc1 | inactive |
| Sc1oc(-c2ccccc2)cc1C=Nc1ccccc1 | inactive |
| CCOC(=O)COc1ccc(C2CC(C)=NN2c2ccccc2)cc1 (stereo unspecified) | inactive |
| COc1ccc(C2=NOC(COC(=O)c3ccc4ccccc4n3)C2)cc1 (stereo unspecified) | inactive |
| CCCCOc1ccc(NC(=O)CN2CCN(Cc3ccccc3)CC2)cc1 | inactive |
| O=C(COC(=O)C1CC2C=CC1C2)Nc1ccccc1 (stereo unspecified) | inactive |
| Cc1cc(C)n2[nH]c(=O)c(N=Nc3cccc(C(F)(F)F)c3)c2n1 | inactive |
| CCOC(=O)/C=C1\Nc2ccccc2OC1=O | inactive |

| SMILES | outcome |
| --- | --- |
| Clc1ccc(OCCCCN2CCc3ccccc3C2)cc1 | inactive |
| Cn1c(SCCOc2cccc(Cl)c2)nnc1-c1ccncc1 | inactive |
| O=C(COC(=O)CCc1c[nH]c2ccccc12)Nc1cc([N+](=O)[O-])ccc1Cl | inactive |
| O=C(CCCSc1nc2ccccc2s1)NCc1ccco1 | inactive |
| c1ccc(Cn2c(SCCN3CCOCC3)nnc2-c2cccnc2)cc1 | inactive |
| O=C(O)c1ccc(CN2C(=O)CSC2=S)cc1 | inactive |
| COc1ccc(CN=C2NN=C(c3ccc(Cl)cc3)CS2)cc1 | inactive |
| O=C(O)CCCCCN1C(=O)CSC1=S | inactive |
| CCOc1ccc(OCC(=O)Nc2nccs2)cc1 | inactive |
| COc1ccc(NC(=O)Nc2ccc(O)c3ccccc23)cc1 | inactive |
| CCOc1ccc2ccccc2c1/C=N/NC(=O)c1ccncc1 | inactive |
| O=C(CCSc1ccc(Cl)cc1)Nc1cccnc1 | inactive |
| COc1ccc(C(=O)OCn2nnc3ccccc3c2=O)cc1 | inactive |
| Cc1ccc(C(=O)N/N=C/c2cccc3ccccc23)cn1 | inactive |
| CCOC(=O)C1CCN(CCCSc2ccc(Cl)cc2)CC1 | inactive |
| C/C(=N\NC(=O)c1cccc(Cl)c1)C1C(=O)c2ccccc2C1=O | inactive |
| C/C(=N\NC(=O)c1ccncc1)c1cc2ccccc2oc1=O | inactive |
| C/C(=N/NC(=O)c1cccc(C)c1)c1c(O)cc(C)oc1=O | inactive |
| O=C(CCc1ccccc1)NC1C2CC3CC(C2)CC1C3 (stereo unspecified) | inactive |

| SMILES | outcome |
| --- | --- |
| Cc1ccccc1C(=O)NN1CC(C(=O)OCc2ccc(Cl)c(Cl)c2)CC1=O (stereo unspecified) | inactive |
| CSc1ccccc1C(=O)NCc1ccc(S(N)(=O)=O)cc1 | inactive |
| O=C(COc1ccc(Cl)cc1)OCC(=O)N1CCCc2ccccc21 | inactive |
| O=C(Nc1cccnc1)c1cc(Cl)ccc1Cl | inactive |
| CNC(=O)c1[nH]cnc1C(=O)Nc1ccc(Cl)cc1 | inactive |
| CN1/C(=C\C(=O)COC(=O)c2ccc([N+](=O)[O-])o2)C(C)(C)c2ccccc21 | inactive |
| CN1/C(=C\C(=O)COC(=O)C2COc3ccccc3O2)C(C)(C)c2ccccc21 (stereo unspecified) | inactive |
| O=C(NCc1ccc(F)cc1)c1cnccn1 | inactive |
| O=C(OCC(=O)C12CC3CC(CC(C3)C1)C2)c1ccccn1 | inactive |
| NNC(=O)CNC(=O)C12CC3CC(CC(C3)C1)C2 | inactive |
| CC(C)c1ccc(OCC(=O)NNC(=O)c2cnccn2)cc1 | inactive |
| O=C(OCc1ccc(Cl)c(Cl)c1)c1ccccn1 | inactive |
| O=C(Oc1cccnc1)c1ccc(Cl)c(Cl)c1 | inactive |
| Nc1c(C(=O)NC2CCCCC2)nsc1C(=O)OCC(=O)NC1CCCCC1 | inactive |
| COC(=O)COc1ccc(S(=O)(=O)NCc2ccc3c(c2)OCO3)cc1 | inactive |
| COC(=O)CCCC(=O)N1CCCC(C(=O)c2ccc(-c3ccccc3)cc2)C1 (stereo unspecified) | inactive |
| N#Cc1ccc(CSc2nnc(-c3cccnc3)o2)cc1 | inactive |
| O=C(COC(=O)CCC(=O)c1ccc(F)cc1)Nc1ccccc1 | inactive |
